In PubChem BioAssay (EPA / NIEHS) one finds outcome and AC50 data, which are given here for 3 compounds.

The source made the active and inactive calls. Rule for the calls: active = hit-call score of the fitted dose curve at least 0.9, where 1 is the maximum; inactive = score below 0.9.

Conditions in all cases: mRNA level, 48 h; actives raise or lower the signal
Read-out in test [1]: Lipoprotein lipase (LPL), LPL (gene 4023)
Briefly: LTEA_HepaRG_LPL: Life Technologies and Expression Analysis (LTEA) Assay for Lipoprotein lipase (LPL) using HepaRG (AID 2283515). Summed up: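 Differentiated HepaRG cells, plated 48 h, then exposed 48 h in serum-free induction medium to 8 concentrations (top 100 uM, half-log steps) in 0.5% DMSO, duplicate. LPL mRNA measured by qRT-PCR, normalized to ACTB, GAPDH and POLR2A.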

Read-out in test [2]: MicroRNA 122 (MIR122), gene 406906
Kind of test: LTEA_HepaRG_MIR122: Life Technologies and Expression Analysis (LTEA) Assay for MicroRNA 122 (MIR122) using HepaRG (AID 2283516). Note: the transcript read is the microRNA miR-122. Summed up: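 Differentiated human HepaRG cells in serum-free induction medium exposed 48 h to 8 half-log concentrations from 100 uM in 0.5% DMSO, duplicate. MIR122 quantified by Fluidigm TaqMan qRT-PCR, normalised to ACTB, GAPDH, POLR2A; fold change fitted bidirectionally versus DMSO.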

Read-out in test [3]: matrix metalloproteinase-10 (MMP10), MMP10 (gene 4319)
Kind of test: LTEA_HepaRG_MMP10: Life Technologies and Expression Analysis (LTEA) Assay for matrix metalloproteinase-10 (MMP10) using HepaRG (AID 2283517). Summed up: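 Differentiated HepaRG cells in serum-free induction medium exposed 48 h in duplicate to 8-point half-log series up to 100 uM in 0.5% DMSO. mRNA quantified by qRT-PCR, normalised to ACTB, GAPDH, POLR2A; bidirectional fit versus DMSO.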

Read-out in a further test: MYC, MYC (gene 4609)
Kind of test: LTEA_HepaRG_MYC: Life Technologies and Expression Analysis (LTEA) Assay for MYC using HepaRG (AID 2283518). In a few lines: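 Differentiated human HepaRG cells, plated 48 h then switched to serum-free induction medium, were exposed in duplicate for 48 h to 8-point half-log series up to 100 uM in 0.5% DMSO. MYC mRNA measured by qRT-PCR, normalized to ACTB/GAPDH/POLR2A.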

Read-out in test [4]: matrix metalloproteinase-3 (MMP3), MMP3 (gene 4314)
Kind of test: LTEA_HepaRG_MMP3: Life Technologies and Expression Analysis (LTEA) Assay for matrix metalloproteinase-3 (MMP3) using HepaRG (AID 2283519). Summed up: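 HepaRG cells (~100,000/well) in serum-free induction medium were dosed in duplicate for 48 h with an 8-point half-log series from 100 uM, 0.5% DMSO. MMP3 mRNA was quantified by Fluidigm TaqMan qRT-PCR, normalized to three housekeeping genes.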

Read-out in test [5]: Paternally Expressed 10 (PEG10), PEG10 (gene 23089)
Briefly: LTEA_HepaRG_PEG10: Life Technologies and Expression Analysis (LTEA) Assay for Paternally Expressed 10 (PEG10) using HepaRG (AID 2283520). In a few lines: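 Differentiated HepaRG cells exposed 48 h in serum-free induction medium to eight half-log concentrations topping at 100 uM, 0.5% DMSO, in duplicate. PEG10 mRNA quantified by TaqMan qRT-PCR, normalized to ACTB, GAPDH and POLR2A; bidirectional fit versus DMSO.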

Read-out in test [6]: Nuclear factor NF-kappa-B p105 subunit (Homo sapiens) (UniProt P19838)
Briefly: LTEA_HepaRG_NFKB1: Life Technologies and Expression Analysis (LTEA) Assay for Nuclear Factor Kappa B Subunit 1 (NFKB1) using HepaRG (AID 2283521).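 Note: TaqMan qRT-PCR transcript normalised to ACTB GAPDH and POLR2A housekeeping genes.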 In a few lines:
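Differentiated human HepaRG cells in serum-free induction medium with 0.5% DMSO were exposed for 48 h to eight half-log concentrations, top 100 uM, in duplicate. NFKB1 mRNA measured by Fluidigm TaqMan qRT-PCR, normalised to ACTB, GAPDH and POLR2A; bidirectional fit versus DMSO.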

Read-out in test [7]: Protein phosphatase 2A (PPP2R4), PTPA (gene 5524)
Briefly: LTEA_HepaRG_PPP2R4: Life Technologies and Expression Analysis (LTEA) Assay for Protein phosphatase 2A (PPP2R4) using HepaRG (AID 2283522). Summed up: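 Differentiated human HepaRG cells in serum-free induction medium were exposed 48 h to 8 concentrations (top 100 µM, half-log steps, duplicate) in 0.5% DMSO. PPP2R4 mRNA was measured by TaqMan qRT-PCR, normalised to ACTB, GAPDH and POLR2A, and fitted bidirectionally versus DMSO.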

Read-out in test [8]: Phosphatase and tensin (PTEN), PTEN (gene 5728)
Kind of test: LTEA_HepaRG_PTEN: Life Technologies and Expression Analysis (LTEA) Assay for Phosphatase and tensin (PTEN) using HepaRG (AID 2283523). Summed up: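 HepaRG cells, 48 h after plating, exposed in duplicate for 48 h in serum-free induction medium to 8 half-log concentrations up to 100 uM (0.5% DMSO). PTEN mRNA by qRT-PCR, normalized to ACTB, GAPDH, POLR2A; bidirectional fit versus DMSO.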

Read-out in test [9]: solute carrier (SLC22A1), SLC22A1 (gene 6580)
Briefly: LTEA_HepaRG_SLC22A1: Life Technologies and Expression Analysis (LTEA) Assay for solute carrier (SLC22A1) using HepaRG (AID 2283524). Summed up:
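Differentiated human HepaRG cells in serum-free induction medium, exposed 48 h in duplicate to 8-point half-log series from 100 µM top in 0.5% DMSO. SLC22A1 mRNA by TaqMan qRT-PCR normalized to ACTB, GAPDH, POLR2A; bidirectional fit versus DMSO.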

Read-out in test [10]: Pyruvate Dehydrogenase Kinase 4 (PDK4), PDK4 (gene 5166)
Kind of test: LTEA_HepaRG_PDK4: Life Technologies and Expression Analysis (LTEA) Assay for Pyruvate Dehydrogenase Kinase 4 (PDK4) using HepaRG (AID 2283525). In a few lines:
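HepaRG cells plated 48 h, then switched to serum-free induction medium and exposed in duplicate for 48 h to 8 half-log concentrations from 100 uM in 0.5% DMSO. PDK4 mRNA measured by qRT-PCR, normalized to ACTB, GAPDH and POLR2A; bidirectional fit versus DMSO.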

Read-out in test [11]: NAD(P)H dehydrogenase [quinone] 1 (NQO1), NQO1 (gene 1728)
Briefly: LTEA_HepaRG_NQO1: Life Technologies and Expression Analysis (LTEA) Assay for NAD(P)H dehydrogenase [quinone] 1 (NQO1) using HepaRG (AID 2283526). Summed up:
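Differentiated human HepaRG cells in serum-free induction medium, dosed in duplicate for 48 h at 8 half-log concentrations up to 100 uM in 0.5% DMSO. NQO1 mRNA by qRT-PCR normalized to ACTB, GAPDH, POLR2A; bidirectional fit versus DMSO baseline.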

Read-out in test [12]: Nuclear factor erythroid 2-related factor 2 (Homo sapiens) (UniProt Q16236)
Briefly: LTEA_HepaRG_NFE2L2: Life Technologies and Expression Analysis (LTEA) Assay for Nuclear factor erythroid 2-related factor 2 (NFE2L2) Transcription Factor using HepaRG (AID 2283527).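 For outcome: TaqMan qRT-PCR transcript level normalised to ACTB GAPDH and POLR2A housekeeping genes.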 In a few lines: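 Differentiated human HepaRG cells, serum-free induction medium, exposed 48 h in duplicate to eight half-log concentrations up to 100 uM in 0.5% DMSO. NFE2L2 mRNA by Fluidigm TaqMan qRT-PCR, normalised to ACTB, GAPDH, POLR2A; bidirectional change versus DMSO.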

Read-out in test [13]: succinate dehydrogenase complex iron sulfur subunit B (SDHB), SDHB (gene 6390)
Briefly: LTEA_HepaRG_SDHB: Life Technologies and Expression Analysis (LTEA) Assay for succinate dehydrogenase complex iron sulfur subunit B (SDHB) using HepaRG (AID 2283528). Summed up:
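HepaRG cells (~100,000/well, plated 48 h) exposed in duplicate for 48 h in serum-free induction medium to 8-point half-log series from 100 uM in 0.5% DMSO; mRNA by qRT-PCR normalised to ACTB, GAPDH, POLR2A; bidirectional fit versus DMSO.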

Read-out in test [14]: Signal transducer and activator of transcription 3 (Homo sapiens) (UniProt P40763)
Kind of test: LTEA_HepaRG_STAT3: Life Technologies and Expression Analysis (LTEA) Assay for Signal transducer and activator of transcription (STAT3) using HepaRG (AID 2283529). Summed up: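 Differentiated HepaRG cells, serum-free induction medium, dosed 48 h in duplicate, 8 half-log concentrations from 100 uM in 0.5% DMSO. STAT3 mRNA by qRT-PCR, normalised to ACTB, GAPDH, POLR2A; bidirectional fit versus DMSO.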

Read-out in test [15]: solute carrier (SLCO1B1), SLCO1B1 (gene 10599)
Kind of test: LTEA_HepaRG_SLCO1B1: Life Technologies and Expression Analysis (LTEA) Assay for solute carrier (SLCO1B1) using HepaRG (AID 2283530). In a few lines: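 Differentiated human HepaRG cells, plated 48 h, switched to serum-free induction medium and exposed in duplicate for 48 h to 8 half-log concentrations (top 100 uM) in 0.5% DMSO. SLCO1B1 mRNA by TaqMan qRT-PCR, normalized to ACTB/GAPDH/POLR2A.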

Read-out in test [16]: sulfotransferase 2A1 (SULT2A1), SULT2A1 (gene 6822)
Briefly: LTEA_HepaRG_SULT2A1: Life Technologies and Expression Analysis (LTEA) Assay for sulfotransferase 2A1 (SULT2A1) using HepaRG (AID 2283531). Summed up:
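Differentiated human HepaRG cells in serum-free induction medium were exposed for 48 h to eight half-log concentrations (top 100 uM, 0.5% DMSO). SULT2A1 mRNA was measured by qRT-PCR, normalized to ACTB, GAPDH and POLR2A, and fitted bidirectionally against DMSO.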

Read-out in test [17]: Transforming Growth Factor (TGFA), TGFA (gene 7039)
Kind of test: LTEA_HepaRG_TGFA: Life Technologies and Expression Analysis (LTEA) Assay for Transforming Growth Factor (TGFA) using HepaRG (AID 2283532). Summed up: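 Differentiated HepaRG cells exposed 48 hours in serum-free induction medium, 0.5% DMSO vehicle, 8-point half-log series from 100 uM, in duplicate. TGFA mRNA by TaqMan qRT-PCR, normalised to ACTB, GAPDH, POLR2A; bidirectional fit versus DMSO.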

Read-out in test [18]: Transforming Growth Factor (TGFB1), TGFB1 (gene 7040)
Kind of test: LTEA_HepaRG_TGFB1: Life Technologies and Expression Analysis (LTEA) Assay for Transforming Growth Factor (TGFB1) Transporter using HepaRG (AID 2283533). Summed up: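 Differentiated human HepaRG cells in serum-free induction medium were exposed in duplicate for 48 h to eight concentrations (top 100 uM, half-log steps, 0.5% DMSO). TGFB1 mRNA was quantified by qRT-PCR, normalized to ACTB, GAPDH, POLR2A, and fitted bidirectionally against DMSO.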

Read-out in a further test: TIMP1, TIMP1 (gene 7076)
Kind of test: LTEA_HepaRG_TIMP1: Life Technologies and Expression Analysis (LTEA) Assay for TIMP1 using HepaRG (AID 2283534).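 Note: TaqMan qRT-PCR signal normalized to ACTB GAPDH and POLR2A housekeeping genes.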 In a few lines:
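Differentiated human HepaRG cells in serum-free induction medium were exposed 48 h to chemicals (8 half-log concentrations, top 100 uM, 0.5% DMSO). TIMP1 mRNA was quantified by TaqMan qRT-PCR, normalized to ACTB/GAPDH/POLR2A; bidirectional fit versus DMSO.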

Nuclear factor erythroid 2-related factor 2 (Homo sapiens), sequence (Q16236 whole entry, looked up): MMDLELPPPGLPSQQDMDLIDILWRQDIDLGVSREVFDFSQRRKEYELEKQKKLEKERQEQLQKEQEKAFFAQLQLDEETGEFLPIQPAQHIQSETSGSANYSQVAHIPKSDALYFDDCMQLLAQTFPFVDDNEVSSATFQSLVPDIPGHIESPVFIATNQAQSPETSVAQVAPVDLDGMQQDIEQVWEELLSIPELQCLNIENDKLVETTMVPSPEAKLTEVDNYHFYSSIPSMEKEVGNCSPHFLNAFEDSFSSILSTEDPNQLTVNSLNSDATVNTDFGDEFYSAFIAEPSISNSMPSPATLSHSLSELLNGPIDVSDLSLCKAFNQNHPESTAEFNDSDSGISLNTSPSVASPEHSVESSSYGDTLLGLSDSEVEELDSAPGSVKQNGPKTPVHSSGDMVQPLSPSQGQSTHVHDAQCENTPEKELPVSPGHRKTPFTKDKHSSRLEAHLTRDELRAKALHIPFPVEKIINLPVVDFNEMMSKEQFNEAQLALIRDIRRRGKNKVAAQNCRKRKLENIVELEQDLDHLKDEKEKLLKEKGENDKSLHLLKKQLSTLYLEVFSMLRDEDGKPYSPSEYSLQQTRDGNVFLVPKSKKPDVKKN
Nuclear factor NF-kappa-B p105 subunit (Homo sapiens), sequence (P19838 whole entry, looked up): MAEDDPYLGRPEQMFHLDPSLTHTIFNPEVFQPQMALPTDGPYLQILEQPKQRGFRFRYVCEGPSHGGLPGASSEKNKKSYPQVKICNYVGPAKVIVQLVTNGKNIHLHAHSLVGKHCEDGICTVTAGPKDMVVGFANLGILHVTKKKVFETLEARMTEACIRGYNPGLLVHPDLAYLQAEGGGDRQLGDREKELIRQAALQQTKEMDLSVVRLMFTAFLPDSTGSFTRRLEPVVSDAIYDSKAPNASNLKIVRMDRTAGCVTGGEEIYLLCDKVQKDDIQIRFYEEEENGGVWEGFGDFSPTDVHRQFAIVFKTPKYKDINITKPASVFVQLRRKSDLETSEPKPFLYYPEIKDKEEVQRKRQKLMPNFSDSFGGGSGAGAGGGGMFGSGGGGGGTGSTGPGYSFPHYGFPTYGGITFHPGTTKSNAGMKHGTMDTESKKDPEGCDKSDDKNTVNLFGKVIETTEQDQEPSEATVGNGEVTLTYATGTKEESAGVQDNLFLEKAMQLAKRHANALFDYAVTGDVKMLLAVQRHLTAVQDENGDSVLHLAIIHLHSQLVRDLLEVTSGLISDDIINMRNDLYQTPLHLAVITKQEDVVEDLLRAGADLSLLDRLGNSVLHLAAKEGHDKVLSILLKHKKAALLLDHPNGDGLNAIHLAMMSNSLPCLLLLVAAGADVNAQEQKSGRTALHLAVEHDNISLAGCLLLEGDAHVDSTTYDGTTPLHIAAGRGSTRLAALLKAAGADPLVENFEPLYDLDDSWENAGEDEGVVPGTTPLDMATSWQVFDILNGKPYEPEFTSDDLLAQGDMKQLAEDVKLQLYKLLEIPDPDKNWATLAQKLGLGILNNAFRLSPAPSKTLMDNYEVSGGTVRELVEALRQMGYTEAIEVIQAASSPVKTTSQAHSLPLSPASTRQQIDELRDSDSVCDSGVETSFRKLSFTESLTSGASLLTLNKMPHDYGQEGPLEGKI
Signal transducer and activator of transcription 3 (Homo sapiens), sequence (P40763 whole entry, looked up): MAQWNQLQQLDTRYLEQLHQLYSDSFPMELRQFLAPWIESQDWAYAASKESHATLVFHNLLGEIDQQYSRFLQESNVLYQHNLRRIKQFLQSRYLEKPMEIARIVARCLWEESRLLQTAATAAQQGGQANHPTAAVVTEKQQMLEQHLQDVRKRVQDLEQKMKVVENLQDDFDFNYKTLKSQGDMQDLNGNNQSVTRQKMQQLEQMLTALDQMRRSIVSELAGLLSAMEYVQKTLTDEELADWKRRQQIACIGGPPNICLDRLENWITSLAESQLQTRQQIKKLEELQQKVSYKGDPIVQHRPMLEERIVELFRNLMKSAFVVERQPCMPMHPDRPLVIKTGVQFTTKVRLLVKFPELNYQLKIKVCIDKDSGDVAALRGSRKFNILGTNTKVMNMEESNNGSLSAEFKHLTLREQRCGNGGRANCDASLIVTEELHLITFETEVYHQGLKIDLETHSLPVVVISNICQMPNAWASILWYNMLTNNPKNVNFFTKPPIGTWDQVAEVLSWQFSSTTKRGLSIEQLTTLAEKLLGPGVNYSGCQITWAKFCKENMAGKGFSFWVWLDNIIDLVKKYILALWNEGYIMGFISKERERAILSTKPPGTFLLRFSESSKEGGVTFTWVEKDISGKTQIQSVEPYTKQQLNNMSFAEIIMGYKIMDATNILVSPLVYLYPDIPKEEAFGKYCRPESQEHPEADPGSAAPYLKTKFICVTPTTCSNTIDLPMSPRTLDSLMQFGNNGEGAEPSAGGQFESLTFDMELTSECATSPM

With `CN(C)C(=S)SSC(=S)N(C)C`, the outcome in test [1] is “inactive”; in test [2] it was “inactive”; in test [3], “inactive”; in the test with MYC, MYC (gene 4609) it was “inactive”; in [4], “inactive”; in test [5], “inactive”. Further, the compound was called inactive in test [6], in test [7], in test [8], in test [9], in test [10] and in test [11]. Also, the compound was called inactive in [12], in test [13], in [14], in test [15], in test [16] and in test [17]. The outcome in test [18] is “inactive”; with TIMP1, TIMP1 (gene 7076) it was “inactive”.

For `COP(N)(=O)SC` (stereo not given), the outcome was “inactive” in [1]; “inactive” in test [2]; “inactive” in test [3]; “inactive” with MYC, MYC (gene 4609); “inactive” in test [4]; “inactive” in test [5]. The result in test [6], in test [7], in test [8], in test [9], in [10] and in test [11] was inactive. Moreover, the compound was classed as inactive in test [12], in test [13], in test [14], in test [15], in test [16] and in [17]. For the same compound, the outcome in test [18] was “inactive”; with TIMP1, TIMP1 (gene 7076), “inactive”.

As to `CCCC1COC(Cn2cncn2)(c2ccc(Cl)cc2Cl)O1` (stereo not given), the AC50 (as a rule, the concentration giving half of the maximal activity seen) was 27.8 µM (active) in test [1]; 49.5 µM (active) in [2]; 77.8 µM (active) in test [3]; 35.4 µM (active) in the test with MYC, MYC (gene 4609); 89.4 µM (active) in [4]; 15 µM (active) in test [5]. Further, the AC50 in test [9] is 40.5 µM (active); in [10] it was 12.3 µM (active); in test [11] it was 50 µM (active); in test [12] it was 83.6 µM (active); in test [15] it was 62.8 µM (active); in test [16] it was 59 µM (active). The AC50 in test [17] was 50 µM (active); in test [18], 27.3 µM (active). Also, the outcome was “inactive” in test [6]; “inactive” in test [7]; “inactive” in test [8]; “inactive” in test [13]; “inactive” in test [14]; “inactive” with TIMP1, TIMP1 (gene 7076).
